# Assay results as given in PubChem BioAssay (NCATS).
# Records with an inconclusive call do not appear. Unmarked numbers belong to inactive results. Calls of active or inactive are those of the source. Calls follow the shape of the dose curve; as a rule, active = well fitted curve in the direction sought with a large enough effect; inconclusive = small, poorly fitted or top-dose-only effect, or another doubt; inactive = no such curve, though single readings can be large; an effect the other way counts as inactive or inconclusive.
# Tests used:
# [1] = Quantitative High-Throughput drug screen in 47 multiple myeloma cell lines against the NCATS MIPE library collection: KMS26_JCRB cell viability assay (AID 1918975); also: nearly all actives have a fitted effect of over 45% in size; also: potency is read from the fitted curve at half-maximal effect
# Procedure, shortened: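 Inhibition of cell viability is measured here. Each line was plated at 500 cells per well, treated with MIPE 4.0 drugs, kept 48 hours at 37C, then assayed for ATP content by CellTiter-Glo luminescence.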
# [2] = Quantitative High-Throughput drug screen in 47 multiple myeloma cell lines against the NCATS MIPE library collection: MMM1_PLB cell viability assay (AID 1918976); also: potency is read from the fitted curve at half-maximal effect; nearly all actives have a fitted effect of over 35% in size
# Procedure, shortened: (§1)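 Viability after 48 h drug exposure was measured as ATP-dependent luminescence. Cells, 500 per well, sat at 37 °C under 5% CO2; DMSO wells set 100%, media-only wells 0%.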
# [3] = Quantitative High-Throughput drug screen in 47 multiple myeloma cell lines against the NCATS MIPE library collection: NCIH929_DSMZ cell viability assay (AID 1918978); also: nearly all actives have a fitted effect of over 35% in size; also: potency is read from the fitted curve at half-maximal effect
# Procedure, shortened: as §1
# [4] = Quantitative High-Throughput drug screen in 47 multiple myeloma cell lines against the NCATS MIPE library collection: KMS34_JCRB cell viability assay (AID 1918985); also: nearly all actives have a fitted effect of over 40% in size; also: potency is read from the fitted curve at half-maximal effect
# Procedure, shortened: as §1
# [5] = Quantitative High-Throughput drug screen in 47 multiple myeloma cell lines against the NCATS MIPE library collection: OCIMY5_PLB cell viability assay (AID 1918988); also: nearly all actives have a fitted effect of over 65% in size; also: potency is read from the fitted curve at half-maximal effect
# Procedure, shortened: as §1
# [6] = Quantitative High-Throughput drug screen in 47 multiple myeloma cell lines against the NCATS MIPE library collection: U266_ATCC cell viability assay (AID 1919864); also: nearly all actives have a fitted effect of over 35% in size; also: potency is read from the fitted curve at half-maximal effect
# Procedure, shortened: as §1
# [7] = Quantitative High-Throughput drug screen in 47 multiple myeloma cell lines against the NCATS MIPE library collection: OCIMY1_PLB cell viability assay (AID 1918979); also: nearly all actives have a fitted effect of over 35% in size; also: potency is read from the fitted curve at half-maximal effect
# Procedure, shortened: as §1
# [8] = Quantitative High-Throughput drug screen in 47 multiple myeloma cell lines against the NCATS MIPE library collection: MM1S_ATCC cell viability assay (AID 1918980); also: nearly all actives have a fitted effect of over 45% in size; also: potency is read from the fitted curve at half-maximal effect
# Procedure, shortened: as §1
# [9] = Quantitative High-Throughput drug screen in 47 multiple myeloma cell lines against the NCATS MIPE library collection: OCIMY7_PLB cell viability assay (AID 1918987); settings: OCI-MY7 myeloma viability, CellTiter-Glo ATP, 48 h; viability (% of DMSO): at 45.8 µM (top of the series); also: nearly all actives have a fitted effect of over 65% in size; also: potency is read from the fitted curve at half-maximal effect
# Procedure, shortened: as §1
# [10] = Quantitative High-Throughput drug screen in 47 multiple myeloma cell lines against the NCATS MIPE library collection: LP1_DSMZ cell viability assay (AID 1918982); also: nearly all actives have a fitted effect of over 35% in size; also: potency is read from the fitted curve at half-maximal effect
# Procedure, shortened: as §1
# [11] = Quantitative High-Throughput drug screen in 47 multiple myeloma cell lines against the NCATS MIPE library collection: SKMM1_PLB cell viability assay (AID 1919863); settings: SKMM1 myeloma viability, CellTiter-Glo ATP, 48 h; viability: active compounds read low; also: nearly all actives have a fitted effect of over 35% in size; also: potency is read from the fitted curve at half-maximal effect
# Procedure, shortened: as §1
# [12] = Quantitative High-Throughput drug screen in 47 multiple myeloma cell lines against the NCATS MIPE library collection: OPM1_PLB cell viability assay (AID 1918989); also: nearly all actives have a fitted effect of over 40% in size; also: potency is read from the fitted curve at half-maximal effect
# Procedure, shortened: as §1
# [13] = Quantitative High-Throughput drug screen in 47 multiple myeloma cell lines against the NCATS MIPE library collection: KMS21BM_JCRB cell viability assay (AID 1918974); settings: ATP luminescence, 48 h; viability: at 45.8 µM (top of the series); also: potency is read from the fitted curve at half-maximal effect
# Procedure, shortened: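 Myeloma cell lines, 500 cells per well, exposed to MIPE 4.0 library compounds for 48 h at 37C, 5% CO2. Viability from ATP by CellTiter-Glo luminescence; normalised to DMSO (100%) and media-only (0%) wells.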
# [14] = Quantitative High-Throughput drug screen in 47 multiple myeloma cell lines against the NCATS MIPE library collection: MOLP8_DSMZ cell viability assay (AID 1918977); also: nearly all actives have a fitted effect of over 45% in size
# Procedure, shortened: as §1
# [15] = Quantitative High-Throughput drug screen in 47 multiple myeloma cell lines against the NCATS MIPE library collection: KMS28PE_JCRB cell viability assay (AID 1918983); also: nearly all actives have a fitted effect of over 35% in size; also: potency is read from the fitted curve at half-maximal effect
# Procedure, shortened: as §1
# [16] = Quantitative High-Throughput drug screen in 47 multiple myeloma cell lines against the NCATS MIPE library collection: MM1R_ATCC cell viability assay (AID 1918981); also: nearly all actives have a fitted effect of over 35% in size; also: potency is read from the fitted curve at half-maximal effect
# Procedure, shortened: as §1
# [17] = Quantitative High-Throughput drug screen in 47 multiple myeloma cell lines against the NCATS MIPE library collection: L363_DSMZ cell viability assay (AID 1918984); settings: L363 myeloma viability, CellTiter-Glo ATP luminescence, 48 h; viability (% of control): at 45.8 µM (top of the series); also: nearly all actives have a fitted effect of over 40% in size; also: potency is read from the fitted curve at half-maximal effect
# Procedure, shortened: as §1
compound,measurement,setting,value
Cc1ccc(C(=O)N(CCCN)[C@@H](c2oc3cc(Cl)ccc3c(=O)c2Cc2ccccc2)C(C)C)cc1,Potency,[1],26.4 µM (active)
same,Potency,[2],23.5 µM (active)
same,Potency,[3],8.33 µM (active)
same,Potency,[4],inactive
same,Potency,[5],inactive
same,Potency,[6],20.9 µM (active)
CC(=O)O[C@]1(C(C)=O)CC[C@H]2[C@@H]3C=C(Cl)C4=CC(=O)[C@@H]5C[C@H]5[C@]4(C)[C@@H]3CC[C@@]21C,Potency,[3],9.35 µM (active)
same,Potency,[7],inactive
same,Potency,[8],7.43 µM (active)
same,Potency,[9],9.35 µM (active)
same,Potency,[5],23.5 µM (active)
same,Potency,[6],8.33 µM (active)
C[C@]12CCC3=C4CCC(=O)C=C4CC[C@@H]3[C@H]1CC[C@@]2(O)CC#N,Potency,[1],inactive
same,Potency,[3],inactive
same,Potency,[7],inactive
same,Potency,[8],inactive
same,Potency,[10],inactive
same,viability,[11],162%
same,Potency,[6],inactive
O=C(Nc1ccccc1)Nc1ccc(-c2ccc(C(=O)[C@H]3CCC[C@H]3C(=O)O)cc2)cc1,Potency,[3],inactive
same,Potency,[7],inactive
same,Potency,[8],26.4 µM (active)
same,Potency,[10],inactive
same,Potency,[4],inactive
same,Potency,[5],20.9 µM (active)
same,Potency,[12],inactive
CCC[C@H](N[C@@H](C)C(=O)N1[C@@H]2CCCC[C@H]2C[C@H]1C(=O)O)C(=O)OCC,Potency,[13],inactive
same,Potency,[14],inactive
same,Potency,[3],inactive
same,Potency,[8],20.9 µM (active)
same,Potency,[15],inactive
same,Potency,[4],inactive
same,Potency,[12],inactive
same,Potency,[11],18.7 µM (active)
CN[C@@H](C)[C@H]1[C@H](O)C[C@@]2(C)[C@@H]3CC[C@H]4C(C)(C)[C@@H](NC)CC[C@@]45C[C@@]35CC[C@]12C,viability,[13],62.4% (active)
same,Potency,[1],inactive
same,Potency,[14],inactive
same,Potency,[3],inactive
same,Potency,[16],inactive
same,Potency,[10],inactive
same,Potency,[15],inactive
same,Potency,[17],inactive
same,Potency,[4],inactive
Cc1ccc2c(c1)c1c(n2CCc2ccc(C)nc2)CCN(C)C1,Potency,[1],inactive
same,Potency,[14],inactive
same,Potency,[3],inactive
same,Potency,[7],inactive
same,Potency,[8],inactive
same,Potency,[16],inactive
same,Potency,[15],inactive
same,Potency,[6],inactive
CC1CNc2c(cccc2S(=O)(=O)N[C@@H](CCCN=C(N)N)C(=O)N2CC[C@@H](C)C[C@@H]2C(=O)O)C1 (some centres not stated),Potency,[1],inactive
same,Potency,[7],inactive
same,Potency,[8],7.43 µM (active)
same,Potency,[10],inactive
same,Potency,[4],inactive
same,Potency,[9],inactive
same,Potency,[6],inactive
CCOC(=O)[C@@H](N)CCC(=O)N[C@@H](CSCc1ccccc1)C(=O)N[C@@H](C(=O)OCC)c1ccccc1,Potency,[15],inactive
same,Potency,[9],23.5 µM (active)
Cn1c(=O)c(-c2c(Cl)cccc2Cl)cc2cnc(Nc3cccc(C(=O)O)c3)nc21,Potency,[13],0.0833 µM (active)
same,Potency,[1],3.32 µM (active)
same,Potency,[3],inactive
same,Potency,[16],9.35 µM (active)
same,Potency,[15],5.26 µM (active)
same,Potency,[17],0.59 µM (active)
same,Potency,[5],13.2 µM (active)
same,Potency,[12],inactive
same,Potency,[11],2.09 µM (active)
CO[C@H]1C=CO[C@@]2(C)Oc3c(C)c(O)c4c(O)c(c(C=NN5CCN(C)CC5)c(O)c4c3C2=O)NC(=O)C(C)=CC=C[C@H](C)[C@H](O)[C@@H](C)[C@@H](O)[C@@H](C)[C@H](OC(C)=O)[C@H]1C,Potency,[3],inactive
same,Potency,[7],inactive
same,Potency,[8],inactive
same,Potency,[16],0.533 µM (active)
same,Potency,[4],2.12 µM (active)
same,Potency,[9],inactive
same,Potency,[5],0.598 µM (active)
same,Potency,[12],inactive
CN[C@@H]1[C@@H](O)[C@@H](O[C@@H]2[C@@H](O)[C@H](O[C@H]3O[C@H](CN)[C@@H](O)[C@H](O)[C@@H]3O)[C@@H](N)C[C@@H]2NC(=O)[C@@H](O)CN)OC[C@]1(C)O,Potency,[2],5.26 µM (active)
same,Potency,[3],inactive
same,Potency,[7],inactive
same,Potency,[16],inactive
same,Potency,[10],inactive
same,Potency,[15],inactive
same,Potency,[9],inactive
same,Potency,[12],inactive
same,Potency,[6],18.7 µM (active)
O=C(Nc1cccc(C(F)(F)F)c1)Nc1cc(S(=O)(=O)NC2CC2)ccc1-c1ccsc1,Potency,[1],16.6 µM (active)
same,Potency,[2],18.7 µM (active)
same,Potency,[3],23.5 µM (active)
same,Potency,[7],inactive
same,Potency,[8],20.9 µM (active)
same,Potency,[16],20.9 µM (active)
same,Potency,[9],18.7 µM (active)
same,Potency,[12],26.4 µM (active)
CCC[C@H](Nc1nc(-c2ccc(NC(=O)NCC)c(OC)c2)ncc1C)c1cccnc1,Potency,[1],0.0209 µM (active)
same,Potency,[2],0.0209 µM (active)
same,Potency,[3],0.0074 µM (active)
same,Potency,[8],0.0209 µM (active)
same,Potency,[16],0.0187 µM (active)
same,Potency,[10],0.0187 µM (active)
same,Potency,[15],0.0148 µM (active)
same,Potency,[4],0.0059 µM (active)
same,Potency,[5],0.0166 µM (active)
same,Potency,[12],0.001 µM (active)
same,Potency,[11],0.003 µM (active)
Cc1ccc(C(=O)N(CCCN)[C@@H](c2nc3cc(Cl)ccc3c(=O)n2Cc2ccccc2)C(C)C)cc1,Potency,[1],23.5 µM (active)
same,Potency,[2],26.4 µM (active)
same,Potency,[3],8.33 µM (active)
same,Potency,[4],inactive
same,Potency,[11],23.5 µM (active)
C=CC(=O)Nc1cccc(Sc2nc(Nc3ccc(N4CCN(C)CC4)cc3)ncc2Cl)c1,Potency,[8],18.7 µM (active)
same,Potency,[9],0.743 µM (active)
same,Potency,[11],37.2 µM (active)
CNc1nc(-c2ccc3c(N)n[nH]c3c2)cc(N2C[C@@H](C(=O)NC3CCCCC3)CC[C@@H]2C)n1,Potency,[3],1.18 µM (active)
same,Potency,[7],18.7 µM (active)
same,Potency,[8],16.6 µM (active)
same,Potency,[16],18.7 µM (active)
same,Potency,[10],2.64 µM (active)
same,Potency,[4],20.9 µM (active)
same,Potency,[9],0.0662 µM (active)
same,Potency,[6],16.6 µM (active)
CN(C)CCOc1cc(-c2cn[nH]c2)ccc1NC(=O)C1COc2ccccc2O1 (configuration not stated),Potency,[14],inactive
same,Potency,[3],18.7 µM (active)
same,Potency,[7],inactive
same,Potency,[16],13.2 µM (active)
same,Potency,[15],13.2 µM (active)
same,Potency,[4],9.35 µM (active)
